Most compounds without a hit are left out; they make up all but 3.9% or so of the library.
HSF1 activator – increases HSF-1 driven luciferase reporter signal; NIH3T3-HGL HSF-1 luciferase reporter, MG132, 8 h; 100% = twice DMSO control signal; 300,000 tested, 1.7% active; activation, % at 9 µM; AID 504408;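 active means mean replicate activation of at least 50% with a set share of replicates each reaching 50%; inconclusive means only one of those two conditions met; inactive means mean below 50% and too few replicates reaching it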
MITF act – increases MITF-driven TRPM1 promoter luciferase signal; SK-MEL-5 TRPM1-promoter luciferase, 24 h; % of positive control, neutral wells = 0; activation, % at 12.5 µM; 300,000 tested, 0.75% active;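 active means mean activation of at least 80% with every replicate also reaching 80%; inconclusive means mean reaches 80% but some replicate falls short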
esBAF inh – inhibitors of esBAF chromatin remodeling in mouse ES cells | reporter increase, % at 12.5 µM | AID 602393 | Bmi1-luciferase knock-in reporter, 24 h; 100% = twice the neutral-well signal | 350,000 tested, 2% active; in the data active means activation above about 40%; inconclusive means no clear call, values can overlap the other calls;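 further: a rise in the Bmi1 reporter signal indicates esBAF inhibition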
HSF1 inhib – HSF1 inhibition; NIH3T3-HGL HSE-luciferase, MG132-induced, luminescence 8 h; hits give low values; activity change, negative = inhibition, % at 7.5 µM (by protocol); 300,000 tested, 0.77% active; AID 2098;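 active means more than half of replicate wells show activity change below -50%, luminescence cut by over half; inconclusive means some wells, but at most half, below -50%; inactive means no replicate well below -50%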;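 further: luciferase reports HSF-1 transcriptional activity via heat shock element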
Wnt act – Wnt/beta-catenin pathway activation | 300,000 tested, 1.2% active | Wnt/beta-catenin reporter cell assay, activator, plate reader | activation, % at 9.35 µM; in the data active means activation above about 30%, passing the limit was not always enough; inconclusive means no clear call, values can overlap the other calls
Ring1 derepress – de-represses Ring1 in mouse ESCs, confirming esBAF inhibition. shares compounds with esBAF inh. mouse ESC E14, Ring1 mRNA RT-qPCR fold change. fold change at 33 µM. 550 tested, under 10 active;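 active means Ring1 gene expression raised more than 2-fold over untreated cells in both replicates at either tested dose; inconclusive means only one replicate above 2-fold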;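 further: Ring1 transcript normalised to actin housekeeping signal by TaqMan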
esBAF Fgf4 qPCR – confirmation of esBAF inhibitors: Fgf4 repression in mouse ESCs. Fgf4 expression fold change at 33 µM. shares compounds with esBAF inh. 550 tested, 4% active. AID 743177. mouse ESC E14, Fgf4 mRNA qPCR fold change; hits give low values;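 active means Fgf4 expression under 0.8 fold of control in both repeat measurements at one or both tested doses; inconclusive means under 0.8 fold in just a single repeat measurement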;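 further: Fgf4 transcript normalised to actin in duplex TaqMan qPCR; cells exposed to compound for 24 h before lysis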
esBAF Bmi1 qPCR – esBAF inhibition confirmed by Bmi1 de-repression | shares compounds with esBAF inh | mouse ESE14 ES cells, Bmi1 mRNA qPCR fold; hits give high values | fold change at 33 µM | 550 tested, under 10 active;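 active means Bmi1 expression fold change above 6 at either tested concentration, seen in replicate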;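 further: higher fold means more Bmi1 de-repression and stronger esBAF inhibition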
A549 tox SP – cytotoxicity in A549 cells; cell viability change % (negative = cytotoxic), % at 25 µM, hits read low; shares compounds with esBAF inh; 550 tested, under 10 active; plate reader; call rule not given here
HepG2 cytotox SP – cytotoxicity in HepG2 cells | plate reader; hits give low values | shares compounds with esBAF inh | 550 tested, 4% active | activity change, negative = inhibition, % at 25 µM; in the data active means activity change below about -50%
HEK293 tox SP – HEK293 cell cytotoxicity at single point; shares compounds with esBAF inh; 550 tested, 3% active; activity change, negative = inhibition, % at 25 µM, hits read low; plate reader; in the data active means activity change below about -38%, passing the limit was not always enough
Large screens that a line does not name were inactive (follow-up assays come after a bar, where shown).

c1ccc(-c2nc3c(ccc4ccccc43)[nH]2)nc1	HSF1 activator 58.3, esBAF inh 99.6 (no result: Wnt act) | Ring1 derepress inactive | esBAF Fgf4 qPCR inactive | esBAF Bmi1 qPCR inactive | A549 tox SP inactive | HepG2 cytotox SP inactive | HEK293 tox SP inactive
COc1ccccc1N1C(=O)S/C(=C\c2ccc(C)s2)C1=O	esBAF inh 73.1 (no result: MITF act) | Ring1 derepress inactive | esBAF Fgf4 qPCR inconclusive | esBAF Bmi1 qPCR inactive | A549 tox SP inactive | HepG2 cytotox SP inactive | HEK293 tox SP inactive
C[C@@H]1CN([C@@H](C)CO)C(=O)Cc2cc(NC(=O)c3ccncc3)ccc2O[C@H]1CN(C)S(=O)(=O)c1cccs1	none (no result: HSF1 activator, MITF act, HSF1 inhib, Wnt act)
COc1ccc(F)cc1-c1cc(C(=O)Nc2cccnc2)[nH]n1	esBAF inh 56.6 (no result: HSF1 activator, MITF act, HSF1 inhib) | Ring1 derepress inactive | esBAF Fgf4 qPCR inactive | esBAF Bmi1 qPCR inactive | A549 tox SP inactive | HepG2 cytotox SP inactive | HEK293 tox SP inactive
Cc1ccc2nc(NCCc3ccc(Cl)cc3)c3nncn3c2c1	none
COc1ccc(NC(=O)c2ccc3ccccc3c2OC)cc1	esBAF inh 75 (no result: MITF act) | Ring1 derepress inactive | esBAF Fgf4 qPCR inactive | esBAF Bmi1 qPCR inactive | A549 tox SP inactive | HepG2 cytotox SP inactive | HEK293 tox SP inactive
C[C@@H]1CCCCO[C@@H](CN(C)S(=O)(=O)c2cn(C)cn2)[C@@H](C)CN([C@@H](C)CO)C(=O)c2cc(NS(=O)(=O)c3cn(C)cn3)ccc2O1	none (no result: HSF1 activator, MITF act, HSF1 inhib, Wnt act)
COc1ccccc1NC(=O)Cn1nnc(-c2ccccc2NC(=O)c2cc3ccccc3oc2=O)n1	esBAF inh 66 | Ring1 derepress inactive | esBAF Fgf4 qPCR inactive | esBAF Bmi1 qPCR inactive | A549 tox SP inactive | HepG2 cytotox SP inactive | HEK293 tox SP inactive
Cn1cnc(S(=O)(=O)N2CC[C@H]3[C@H](CO)Nc4ccc(-c5ccc(F)cc5)cc4[C@H]32)c1	none (no result: HSF1 activator, MITF act, HSF1 inhib, Wnt act)
O=C(O)CCc1ccc(-c2ccc(Br)cc2)n1NC(=O)c1ccc([N+](=O)[O-])cc1	none
Cc1ccc(NC(=O)C2CCCN(C(=O)c3ccc(Cl)cc3)C2)cc1C (configuration not stated)	esBAF inh 69 | Ring1 derepress inactive | esBAF Fgf4 qPCR inactive | esBAF Bmi1 qPCR inactive | A549 tox SP inactive | HepG2 cytotox SP inactive | HEK293 tox SP inactive
Cc1cc(C)c2c(CN(C)Cc3ccccc3)cc(=O)oc2c1	esBAF inh 63 (no result: HSF1 activator, MITF act, HSF1 inhib) | Ring1 derepress inactive | esBAF Fgf4 qPCR inconclusive | esBAF Bmi1 qPCR inactive | A549 tox SP inactive | HepG2 cytotox SP inactive | HEK293 tox SP -53
CN(C)S(=O)(=O)c1cccc(C(=O)Nc2ccc(Cl)cn2)c1	esBAF inh 63.2 | Ring1 derepress inactive | esBAF Fgf4 qPCR inactive | esBAF Bmi1 qPCR inactive | A549 tox SP inactive | HepG2 cytotox SP inactive | HEK293 tox SP inactive
COc1cccc(C(=O)Nc2ccc(Cl)c(C(F)(F)F)c2)c1	MITF act inconclusive, esBAF inh 68.2 | Ring1 derepress inactive | esBAF Fgf4 qPCR inactive | esBAF Bmi1 qPCR inactive | A549 tox SP inactive | HepG2 cytotox SP inactive | HEK293 tox SP inactive
COc1cccc(OCc2cc(C(=O)N(C)Cc3nc4ccccc4[nH]3)no2)c1	HSF1 activator 61, esBAF inh 69 | Ring1 derepress inactive | esBAF Fgf4 qPCR inconclusive | esBAF Bmi1 qPCR inactive | A549 tox SP inactive | HepG2 cytotox SP inactive | HEK293 tox SP inactive
CC(=O)c1ccc(NC(=O)Nc2ccncc2)cc1	none
CCc1nc(SCc2ccc(Br)cc2)n[nH]1	HSF1 activator inconclusive, esBAF inh 47.1 | Ring1 derepress inactive | esBAF Fgf4 qPCR inactive | esBAF Bmi1 qPCR inactive | A549 tox SP inactive | HepG2 cytotox SP inactive | HEK293 tox SP inactive
O=C(Nc1ccc2ccccc2c1)c1cccc2ccccc12	esBAF inh 77 (no result: HSF1 activator, HSF1 inhib) | Ring1 derepress inactive | esBAF Fgf4 qPCR inactive | esBAF Bmi1 qPCR inactive | A549 tox SP inactive | HepG2 cytotox SP inactive | HEK293 tox SP inactive
O=C(Nc1cccc(S(=O)(=O)NC2=NCCC2)c1)c1ccccc1	none (no result: HSF1 activator, MITF act, HSF1 inhib)
Cc1nc(-c2cc(-c3nc(-c4ccc(C(F)(F)F)cc4)no3)no2)cs1	none
O=C(C[C@H]1C=C[C@H](NC(=O)C2CCOCC2)[C@@H](CO)O1)Nc1ccc(-c2ccccc2)cc1	none (no result: HSF1 activator, MITF act, HSF1 inhib, Wnt act)
O=C(NC1CCCCC1)c1ccc(-c2ccccc2)cc1	esBAF inh 70.2 | Ring1 derepress inactive | esBAF Fgf4 qPCR inactive | esBAF Bmi1 qPCR inactive | A549 tox SP inactive | HepG2 cytotox SP inactive | HEK293 tox SP inactive
C[C@H](CO)N1C[C@H](C)[C@@H](CN(C)CC2CCCCC2)Oc2c(NC(=O)Nc3ccc(C(F)(F)F)cc3)cccc2C1=O	none (no result: HSF1 activator, MITF act, HSF1 inhib, Wnt act)
Cc1ccc(S(=O)(=O)Nc2ccc3c(c2)CC(=O)N([C@@H](C)CO)C[C@@H](C)[C@@H](CN(C)Cc2ccc(Cl)c(Cl)c2)O3)cc1	none (no result: HSF1 activator, MITF act, HSF1 inhib, Wnt act)
O=C(c1ccc(Cl)cc1)c1cnc(-c2ccc(Cl)cc2)s1	esBAF inh 62.9 (no result: Wnt act) | Ring1 derepress inactive | esBAF Fgf4 qPCR inactive | esBAF Bmi1 qPCR inactive | A549 tox SP inactive | HepG2 cytotox SP inactive | HEK293 tox SP inactive
CCCOc1ccc(NC(=O)C2CC(=O)N/C(=N/N=C(C)/C=C/c3ccc(N(C)C)cc3)S2)cc1 (configuration not stated)	esBAF inh 59.3 (no result: Wnt act) | Ring1 derepress inactive | esBAF Fgf4 qPCR inactive | esBAF Bmi1 qPCR inactive | A549 tox SP inactive | HepG2 cytotox SP inactive | HEK293 tox SP inactive
O=C(Nc1ccc2c(c1)COC2=O)c1ccc(Cl)c(Cl)c1	esBAF inh 74.9 | Ring1 derepress inactive | esBAF Fgf4 qPCR inactive | esBAF Bmi1 qPCR inactive | A549 tox SP inactive | HepG2 cytotox SP inactive | HEK293 tox SP inactive
O=C(NC(=O)c1ccccc1)Nc1ccc(-c2cnco2)cc1	none (no result: MITF act, esBAF inh)
CC1CCCN(C(=O)CSc2nc3ccccc3o2)C1 (configuration not stated)	Wnt act inconclusive (no result: MITF act)
COc1ccccc1C1CC(=O)NC(SCC(=O)Nc2ccccc2)=C1C#N (configuration not stated)	none
O=C(C[C@@H]1C=C[C@@H](NC(=O)CN2CCOCC2)[C@@H](CO)O1)NC1CCC1	none (no result: HSF1 activator, MITF act, HSF1 inhib, Wnt act)
Cc1noc(C)c1NC(=O)N(C)C[C@@H]1Oc2ccc(NC(=O)CCCCCC(=O)Nc3ccccc3N)cc2CC(=O)N([C@@H](C)CO)C[C@@H]1C	none (no result: HSF1 activator, MITF act, HSF1 inhib, Wnt act)
CCC(=O)N1CCN(c2ccc(NC(=O)COc3ccccc3Cl)cc2)CC1	none
COc1ccc(NC(=O)N(C)C[C@@H]2OCc3ccccc3-c3ccccc3C(=O)N([C@@H](C)CO)C[C@@H]2C)c(OC)c1	none (no result: HSF1 activator, MITF act, HSF1 inhib, Wnt act)
C[C@@H]1CCCCO[C@@H](CN(C)C(=O)Nc2ccccc2)[C@@H](C)CN([C@H](C)CO)C(=O)c2cc(NC(=O)CCCCCC(=O)Nc3ccccc3N)ccc2O1	none (no result: HSF1 activator, MITF act, HSF1 inhib, Wnt act)
